# Only some compounds are listed: those with a hit (about 11% of all), similar ones and a draw of the others.
# PNC assembly inh: perinucleolar compartment assembly inhibition; PC3M PTB-GFP, PNC prevalence imaging, 16 h; hits give low values; activity change (PNC), negative = inhibition, % at 10 µM; 3.1% of 140,000 active; AID 2417;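 active = readout at or below -70, meaning at least 70% loss of cells showing the perinucleolar compartment, a nuclear body marking cancer cells; inconclusive = readout between -30 and a set limit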;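 note: plate controls were DMSO wells for no effect and camptothecin positive control wells for full effect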
#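 PC3M cells stably expressing PTB-GFP, 750–1000 cells/well, treated 16 h at 37 °C with compound (23 nl of library stock), in duplicate. After paraformaldehyde fixation and Hoechst stain, imaged at 20x; PNC prevalence scored by image analysis.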
# HPGD inh: HPGD (human) dehydrogenase inhibition. AID 894. purified HPGD, NADH fluorescence kinetic, PGE2 substrate. 4.3% of 150,000 active. Potency, µM, for inactives: at the top dose activity change, negative = inhibition, most hits filed as inhibitors; note: potency is the fitted concentration of half-maximal effect
#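 NADH formation kinetics: reaction with 30 uM PGE2 and 1 mM NAD+ (final), 20 nM enzyme, Tris-HCl pH 8 with Tween 20, after 15 min compound preincubation at room temperature. Fluorescence change, last versus first of five reads.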
# ALDH1A1 inh: ALDH1A1 (human) enzyme inhibition; P00352; Purified ALDH1A1, NADH fluorescence, propionaldehyde substrate; 7.3% of 220,000 active; Potency, µM (top dose mostly 75.3 µM), inactives show at the top dose activity, negative = inhibition, most hits filed as inhibitors;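 note: potency is the fitted concentration of half-maximal effect; plate controls were no enzyme wells and a reference inhibitor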
# Target sequence (P00352 whole entry, looked up): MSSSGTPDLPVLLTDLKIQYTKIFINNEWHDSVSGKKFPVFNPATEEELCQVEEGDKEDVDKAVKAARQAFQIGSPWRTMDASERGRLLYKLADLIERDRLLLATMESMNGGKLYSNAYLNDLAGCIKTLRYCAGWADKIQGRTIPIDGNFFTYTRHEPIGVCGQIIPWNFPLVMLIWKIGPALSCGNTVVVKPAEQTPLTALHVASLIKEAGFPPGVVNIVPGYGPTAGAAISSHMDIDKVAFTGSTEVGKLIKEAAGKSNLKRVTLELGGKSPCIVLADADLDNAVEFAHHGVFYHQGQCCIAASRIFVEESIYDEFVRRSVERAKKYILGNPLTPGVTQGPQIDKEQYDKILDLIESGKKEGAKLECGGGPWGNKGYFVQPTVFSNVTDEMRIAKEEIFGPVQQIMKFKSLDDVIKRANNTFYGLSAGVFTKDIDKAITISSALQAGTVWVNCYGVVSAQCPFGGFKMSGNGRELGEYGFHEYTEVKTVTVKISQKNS
# Starred values were filed as active, the others as inactive; ? = inconclusive; . = not tested or not shown; ! = not active in a repeat; [ ] = another dose, or the depositor's remark. Unless noted, calls come from the whole dose curve; as a rule, active = well fitted inhibition curve with a large enough effect (not every such curve was filed as active); inconclusive = small, poorly fitted or top-dose-only effect, or another doubt; inactive = no such curve, though single readings can be large or run the other way. Unless noted, % is set by controls: 0 for no effect and ±100 for the full control effect.
SMILES,PNC assembly inh,HPGD inh,ALDH1A1 inh
Cc1ccc(-c2nc3ccccc3c(=O)n2-c2ccncc2)cc1,27,-9%,?
c1cc(OCC2CO2)cc(OCC2CO2)c1 (centres undefined),.,-13%,?
O=C(c1cc2c(s1)CCCC2)N1CCC2(CC1)OCCO2,-26,25µM*,11µM*
CC(C)c1ccc(N2C(=O)NC(=O)/C(=C\c3cnc(-c4ccccc4)nc3)C2=O)cc1,?,25µM*,7.1µM*
CCOC(=O)c1ncn2c1CN(C)C(=O)c1cc(F)ccc1-2,-3,-16%,-1%
O=S1OCC2C(CO1)C1(Cl)C(Cl)=C(Cl)C2(Cl)C1(Cl)Cl (centres undefined),.,-4%,3%
CCc1ccc(-n2c(O)c(/C=N/N3CCCCC3c3cccnc3)c(=O)[nH]c2=O)cc1 (centres undefined),-100*,-16%,-14%
O=C(O)c1ccccc1-c1c2cc(Br)c(=O)cc-2oc2[c]([Hg])c(O)c(Br)cc12,.,2.2µM*,4.5µM*
C1=CC2C3C=CC(C3)C2C1 (centres undefined),.,-10%,22µM*
C=CC(=O)OCC(CC)CCCC (centres undefined),.,-5%,-4%
CN(C)[C@@H]1C(=O)C(C(N)=O)=C(O)[C@]2(O)C(=O)C3=C(O)c4c(O)cccc4[C@](C)(O)[C@H]3C[C@@H]12,.,-29%,-1%[13.5 µM]
O=C(O)CC/C(=C\c1cc([N+](=O)[O-])ccc1Cl)c1nc2ccccc2s1,?,-14%,?
COCCN1C(=O)NC(=O)/C(=C\c2ccc(F)cc2)C1=O,.,.,10%
CC(=O)[C@H]1CCC2C3CC[C@H]4C[C@H](O)CC[C@]4(C)C3CC[C@@]21C (some centres undefined),.,2%,-7%
O=C(Nc1ccccc1)N1CC2(CCN(C(=O)Oc3ccccc3)CC2)C1,.,1%,?
Cc1ccc(-n2nnnc2SCC(=O)Nc2sc(C)c(C)c2C#N)cc1C,35,-20%,16µM*
C=CCN=C=S,.,6%,-12%
O=C(O)c1cccc2c1NC(C(=O)O)C1CC(Sc3ccccc3[N+](=O)[O-])C(Cl)C21 (centres undefined),-27,?,0%
CC1CC(=O)O1 (centres undefined),.,-1%,9%
O[C@@H]1CCCC[C@@H]1N1CCC(c2ccccc2)CC1,.,.,-4%
NCC(=O)c1ccccc1,.,-7%,?
CN[C@@H](CC(C)C)C(=O)N[C@@H]1C(=O)N[C@H](CC(N)=O)C(=O)N[C@@H]2C(=O)N[C@H]3C(=O)N[C@H](C(=O)N[C@H](C(=O)O)c4cc(O)cc(O)c4-c4cc3ccc4O)[C@H](O)c3ccc(c(Cl)c3)Oc3cc2cc(c3O[C@H]2O[C@@H](CO)[C@@H](O)[C@@H](O)[C@@H]2O[C@@H]2C[C@](C)(N)[C@H](O)[C@H](C)O2)Oc2ccc(cc2Cl)[C@@H]1O,.,-7%,0%[20.9 µM]
COc1cccc(-n2c(CN3CCN(C)CC3)nc3ccc([N+](=O)[O-])cc3c2=O)c1,12,28µM*,8%
O=C(NCNC(=O)N[C@H]1C(=O)NC(=O)N1CO)N[C@H]1C(=O)NC(=O)N1CO,.,-5%,7%[20.9 µM]
CCCCC/C=C\C/C=C\C/C=C\C/C=C\CCCC(=O)O,.,16µM*!,7.9µM*!
SMILES,PNC assembly inh,HPGD inh,ALDH1A1 inh
Cc1cc2c(s1)NC(=O)CN=C2c1cccs1,-21,25µM*,?
O=C1CCO1,.,-10%,1%
CCCCn1c(O)c(C(CC)=Nc2ccc(OCC)cc2)c(=O)[nH]c1=O,16,-15%,2%
CN(CCc1ccc(Cl)c(Cl)c1)[C@@H]1CCCC[C@@H]1N1CCCC1,.,.,3.5µM*
S=c1[nH]c2cc(Br)cnc2[nH]1,.,.,3.2µM*
CC1OC(C)OC(C)O1 (centres undefined),.,-9%,7%
c1ccc(N2CCCC3(CCNCC3)C2)cc1,.,-8%,?
COc1cccc(C(=O)N2CCN(Cc3ccccn3)CC2)c1OC,?,-10%,7.1µM*
Cc1ccc(S(=O)(=O)NCC(=O)OCC(=O)N2N=C(c3ccc(Cl)cc3)CC2c2ccco2)cc1C (centres undefined),19,?,?
CN1C(=O)N(C)C(=O)C2(Cc3cc([N+](=O)[O-])ccc3N(C)C2c2ccccc2)C1=O (centres undefined),?,-3%,-10%
O=c1c2ccccc2nc(SCC2CCCCO2)n1-c1ccccc1 (centres undefined),5,-8%,18µM*
CC(Cl)CCl (centres undefined),.,-1%,4%
Cn1cccc1/C=C1\C(=O)NC(=O)N(Cc2ccccc2Cl)C1=O,.,.,-1%
N[C@@H](CCCCP(=O)(O)O)C(=O)O,.,-11%,10%
O=[N+]([O-])c1cccc(O)c1,.,-10%,?
CN1C(=O)C(=Cc2ccccc2OCc2ccccc2Cl)C(=O)N(C)C1=O,?,16µM*,2.8µM*
C=CCOc1ccc(CC2C(=O)N(C)C(=O)N(C)C2=O)cc1,-16,-2%,?
NC1=NC([S][Hg][c]2ccc(N)cc2)c2ncn([C@@H]3O[C@H](CO)[C@@H](O)[C@@H]3O)c2N1 (some centres undefined),.,0.05µM*,0.1µM*
O=c1[nH]c(=S)n(Cc2ccc(F)cc2)c(O)c1C=NCC1CCCO1 (centres undefined),?,28µM*,?
Oc1ccc2c3c1O[C@H]1c4oc5ccccc5c4C[C@@]4(O)C(C2)N(CC2CC2)CC[C@]314,.,.,1%
C[C@H](NC(=O)[C@@H](N)Cc1ccc(O)cc1)C(=O)N[C@@H](Cc1ccccc1)C(=O)NCC(=O)N[C@@H](Cc1ccc(O)cc1)C(=O)N1CCC[C@H]1C(=O)N[C@@H](CO)C(N)=O,.,.,-8%
O=C1OCc2cc(N=Nc3c(O)[nH]c(=O)[nH]c3=O)ccc21,.,.,-4%
N#C/C(=C\c1ccc(O)c(O)c1)C(N)=S,.,8.9µM*,2.2µM*
[N-]=[N+]=CC(=O)OCC(N)C(=O)O (centres undefined),.,1%,-6%
O=C1C=C2C=C[C@@H]3C[C@@]2(O1)[C@H]1CCCCN31,.,0%,-7%
SMILES,PNC assembly inh,HPGD inh,ALDH1A1 inh
CC(=O)Nc1cc(C(=O)N2CCC3(CC2)OCCO3)ccc1Sc1ccc(C)cc1,?,-10%,?
O=S(=O)(NCCO)c1cc[c]([Sb])cc1,.,-2%,5%[13.5 µM]
C[As+](C)(c1ccc(Br)c([N+](=O)[O-])c1)c1ccc(Br)c([N+](=O)[O-])c1.O=[N+]([O-])O,.,-2%,32%[13.5 µM]
Ic1c(C2=CCCCC2)[se]c2ccccc12,.,-2%,0%
OC[C@@H]1CCCN2CCCC[C@@H]12,.,-4%,2%
COc1ccc(OC)c(N2C(=O)NC(=O)C3(Cc4cc(C)ccc4N(C)C3)C2=O)c1 (centres undefined),12,-11%,?
O=C(c1csc2c1CCCCC2)N1CCC2(CC1)OCCO2,?,?,8.9µM*
c1ccc(-c2ccc(C(c3ccccc3)n3ccnc3)cc2)cc1 (centres undefined),-28,?,22µM*
COc1ccc(C(C)=O)cc1CC(C(=O)c1ccccc1)N(C)C (centres undefined),-94*,-9%,0%
O=C(Nc1nnc(SCc2ccccc2Cl)s1)C1COc2ccccc2O1 (centres undefined),6,16µM*,?
c1ccc2c(c1)OC[C@@H](C1=NCCN1)O2,.,1%,-8%
